Data on seven compounds can be found in PubChem BioAssay.

A word on the inhibition: it is the relative decrease from the control value, in per cent. One may read the viability as a read-out of living cells in per cent, often relative to untreated cells.

For experiment [1], the target named is 6-phosphogluconate dehydrogenase, decarboxylating (Homo sapiens) (UniProt P52209). The experiment in a line: inhibition of human phosphogluconate dehydrogenase – biochemical, recombinant enzyme, NADPH absorbance, primary screen (AID 1159550;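 active = at least 20% inhibition of 6-phosphogluconate dehydrogenase activity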). Conditions: recombinant 6PGD, NADPH absorbance 341 nm; at 10 µM; stronger effect = higher value.
6-phosphogluconate dehydrogenase, decarboxylating (Homo sapiens), sequence (P52209 whole entry, looked up): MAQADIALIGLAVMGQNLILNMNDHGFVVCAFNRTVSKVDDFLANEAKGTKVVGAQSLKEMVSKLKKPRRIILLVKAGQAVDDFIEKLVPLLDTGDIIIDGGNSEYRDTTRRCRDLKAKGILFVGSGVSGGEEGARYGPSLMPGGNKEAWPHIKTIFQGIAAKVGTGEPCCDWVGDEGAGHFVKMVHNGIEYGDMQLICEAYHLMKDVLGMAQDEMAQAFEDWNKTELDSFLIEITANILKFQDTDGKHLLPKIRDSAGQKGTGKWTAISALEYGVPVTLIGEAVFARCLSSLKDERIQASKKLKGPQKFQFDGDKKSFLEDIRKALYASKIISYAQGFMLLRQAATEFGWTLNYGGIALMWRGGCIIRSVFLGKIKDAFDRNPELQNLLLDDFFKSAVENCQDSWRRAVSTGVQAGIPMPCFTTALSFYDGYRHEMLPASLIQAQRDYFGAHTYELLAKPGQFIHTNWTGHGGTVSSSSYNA
Experiment [2] can be described thus: EMT-state selective cytotoxicity in co-culture – imaging, PC-3E GFP, TEM4-18 mCherry, primary screen (AID 1345086;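 active = compounds killing one labelled cell type while sparing the other, by normalised counts and ratio limits, not self-fluorescent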;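 for all read-outs here: cells exposed to compound for 72 h before imaging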;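 for red/green cell ratio (normalised): normalised mesenchymal count divided by normalised epithelial count so high means epithelial killing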). The note with it: PC-3E GFP / TEM4-18 mCherry co-culture, imaging cell counts, at 1 µM; for red/green cell ratio (normalised): actives lie on both sides, counts scaled to control wells, 1 = unselective.
Experiment [3] in a line: P. berghei load reduction in hepatocytes – cell-based, HepG2, luciferase luminescence, HepG2 viability, primary screen (AID 624349; in the data active = parasite load remaining mostly below about 12%, no sharp cut-off; inactive = mostly above about 10%;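 note: 100% = mean of DMSO negative control wells on the same plate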). The note with it: P. berghei liver stage in HepG2, luciferase luminescence, concentration not given here; parasite load remaining: stronger effect = lower value; viability: measured here: HepG2 viability without parasites.
Experiment [4] is described as follows: viability loss with induced miR-34 in A549 – imaging, A549 dox-inducible miR-34, nuclei and caspase counts, primary screen (AID 1347080). The note with it: A549 miR-34 inducible, Hoechst nuclei count, 48 h.
Experiment [5] can be described thus: MELAS cybrid and Rieske KO viability enhancers – cell-based, MELAS cybrids, Rieske KO mouse fibroblasts, CellTiter-Glo, primary screen (AID 1508586;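 active = mean z-score across replicates of 1.96 or higher in either the MELAS or the Rieske mutant cell line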;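 note: z relative to plate mean and SD of compound and empty wells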). The note with it: low glucose.
Experiment [6] has as its target Mitogen-activated protein kinase 7 (Homo sapiens) (UniProt Q13164). The experiment in a line: Gal4-ERK5 driven luciferase induction – cell-based, HTS, primary screen (AID 1508626;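 active = luciferase signal above three times the same-plate solvent-only control wells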;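 note: luciferase driven by Gal4-ERK5 fusion binding five Gal4 sites before minimal TATA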). The note with it: HeLa Gal4-ERK5 transactivation, 18 h, at 5 µM, stronger effect = higher value.
A short description of experiment [7]: galactose survival enhancers in mitochondrial complex I cybrids – cell-based, galactose medium, ATP luminescence, primary screen (AID 1645843;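 active = z-score of at least 1.8 in each of two replicates, scored against plate mean and spread of sample wells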;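 note: positive z means more ATP and so rescue of galactose-driven cybrid death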). The note with it: complex I mutant cybrid cells, 72 h, stronger effect = higher value.
Experiment [8] is described as follows: blockers of polyQ-driven CASP3 activation – cell-based (AID 1583). The note with it: polyglutamine-induced caspase-3 activation, cell assay; stronger effect = higher value;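 tested at 10 µM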.
Experiment [9] can be described thus: yeast 75Q aggregation reduction – 75Q-TubU reporter (AID 1593). The note with it: Yeast 75Q polyglutamine aggregation reporter.
Experiment [10] in a line: restoration of touch response, mutant HTT neurons – whole organism, C. elegans mechanosensory neurons, N-terminal huntingtin (AID 1599). The note with it: C. elegans polyQ-huntingtin mechanosensory neurons, stronger effect = higher value.
Experiment [11] in a line: blockers of cytochrome c efflux from mitochondria – biochemical, purified mitochondria (AID 1603).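 Note: mouse liver mitochondria challenged with calcium chloride; signal normalized to the plate average as 100%.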 The note with it: stronger effect = lower value.
The nature of experiment [12]: polyglutamine aggregate formation blockers (AID 1604). Conditions: polyglutamine-induced protein aggregation inhibition assay; stronger effect = higher value; tested at 2.5 µM.
Experiment [13] is described as follows: glutamate transport activators, MN-1 cells, MN-1 cell line (AID 1612).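 Note: tested at 1 µM final; 0% = mean of DMSO vehicle wells on each plate; positive means more glutamate uptake than control and negative means less.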 The note with it: MN-1 motor neuron cells, stronger effect = higher value.
Experiment [14] in a line: GFP-Q80 aggregate reduction, neuronal-like cells, cell-based, NGF-treated PC12, GFPQ80 (AID 1614).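 Note: lower means fewer inclusions and 0 means no inclusions at all.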 The note with it: PC12 NGF-treated GFP-polyQ80 inclusion reduction.
Experiment [15] can be described thus: 75Q-TubH aggregate inhibition, S. cerevisiae, yeast (AID 1616). The note with it: S. cerevisiae 75Q-TubH polyglutamine aggregation suppression; stronger effect = higher value.
The nature of experiment [16]: compounds altering circadian rhythm period length – cell-based, LOPAC library, luminescence reporter (AID 2774; call rule not given here;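 note: values are relative to mean of DMSO wells on each plate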). The note with it: circadian reporter cells, at 7 µM, actives lie on both sides.
The subject of experiment [17] is Hepatitis C virus NS3 helicase. The experiment in a line: blockers of NS3h binding to ssDNA – biochemical, fluorescence polarization, LOPAC1280 library, primary screen (AID 687035; in the data active = inhibition above about 37%). The note with it: Purified HCV NS3 helicase, Cy5-dT15 ssDNA binding fluorescence polarization; stronger effect = higher value; concentration not given here. (In fluorescence polarisation assays a small probe gives low polarisation when free and higher when bound to something large.)

A short description of experiment [18]: blockers of cellular phospholipid synthesis – cell-based, LOPAC library, screen 4, primary screen (AID 1347384; call rule not given here). Conditions: animal cells, phospholipid biosynthesis inhibition screen; at 10 µM.
In experiment [19] the target is NAD(+) hydrolase SARM1 (Homo sapiens) (UniProt Q6SZW1). The experiment in a line: blocking NAD cleavage by SARM1 SAM-TIR – cell lysate, NAD-Glo luminescence (AID 1508614;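 active = compound whose remaining NAD level is above about 45 nM, limit read from the data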;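 note: higher remaining NAD means stronger inhibition of SARM1 NADase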). Conditions: SAM-TIR HEK293T lysate NADase, at 1 µM, stronger effect = higher value.
NAD(+) hydrolase SARM1 (Homo sapiens), sequence (Q6SZW1 whole entry, looked up): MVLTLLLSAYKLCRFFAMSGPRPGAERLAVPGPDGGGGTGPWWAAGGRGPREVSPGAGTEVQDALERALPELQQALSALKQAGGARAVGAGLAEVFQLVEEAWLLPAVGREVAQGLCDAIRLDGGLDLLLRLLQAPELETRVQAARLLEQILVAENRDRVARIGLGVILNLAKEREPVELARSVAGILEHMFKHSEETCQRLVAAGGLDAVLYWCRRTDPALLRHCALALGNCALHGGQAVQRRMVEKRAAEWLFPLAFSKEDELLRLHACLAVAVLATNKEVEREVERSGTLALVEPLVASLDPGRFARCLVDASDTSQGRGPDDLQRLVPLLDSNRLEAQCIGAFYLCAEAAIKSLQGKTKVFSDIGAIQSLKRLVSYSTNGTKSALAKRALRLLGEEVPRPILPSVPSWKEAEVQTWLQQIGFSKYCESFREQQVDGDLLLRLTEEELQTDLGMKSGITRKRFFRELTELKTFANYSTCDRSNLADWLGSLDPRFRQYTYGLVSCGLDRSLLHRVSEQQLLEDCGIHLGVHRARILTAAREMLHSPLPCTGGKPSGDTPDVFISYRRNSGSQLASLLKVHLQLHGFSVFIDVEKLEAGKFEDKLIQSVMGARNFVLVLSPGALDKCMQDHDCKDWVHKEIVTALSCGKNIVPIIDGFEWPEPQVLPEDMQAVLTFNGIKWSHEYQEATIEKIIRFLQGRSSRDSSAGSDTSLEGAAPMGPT
Setting [20] is: measured here: epithelial PC-3E GFP cell survival.
[21] abbreviates: measured here: mesenchymal TEM4-18 mCherry cell survival.
Setting [22] is: stronger effect = lower value, cell number ratio, induced over uninduced.
Where [23] appears, read: measured here: relative caspase fold change +Dox/-Dox.
Where [24] appears, read: measured here: total cells with miR-34 induction, stronger effect = lower value.
[25] abbreviates: measured here: total cells without miR-34 induction.
[26] abbreviates: MELAS cybrid survival, CellTiter-Glo 48 h, stronger effect = higher value.
Where [27] appears, read: Rieske KO mouse fibroblast survival, CellTiter-Glo 72 h.

“And” between values parts separate entries of the source, which are not always exact repeats. Equal values may be shown once. For part of these data: Measured potencies and affinities stand elsewhere. Some compounds were tested as several samples or in several runs, with calls that do not always agree. The source made the active and inactive calls.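 Rule for the calls, unless noted: active = compounds whose cell count with miR-34 switched on is under 0.7 times the count with it off; inactive = the rest.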

Mitogen-activated protein kinase 7 (Homo sapiens), sequence (Q13164 whole entry, looked up, the tested form may be a part): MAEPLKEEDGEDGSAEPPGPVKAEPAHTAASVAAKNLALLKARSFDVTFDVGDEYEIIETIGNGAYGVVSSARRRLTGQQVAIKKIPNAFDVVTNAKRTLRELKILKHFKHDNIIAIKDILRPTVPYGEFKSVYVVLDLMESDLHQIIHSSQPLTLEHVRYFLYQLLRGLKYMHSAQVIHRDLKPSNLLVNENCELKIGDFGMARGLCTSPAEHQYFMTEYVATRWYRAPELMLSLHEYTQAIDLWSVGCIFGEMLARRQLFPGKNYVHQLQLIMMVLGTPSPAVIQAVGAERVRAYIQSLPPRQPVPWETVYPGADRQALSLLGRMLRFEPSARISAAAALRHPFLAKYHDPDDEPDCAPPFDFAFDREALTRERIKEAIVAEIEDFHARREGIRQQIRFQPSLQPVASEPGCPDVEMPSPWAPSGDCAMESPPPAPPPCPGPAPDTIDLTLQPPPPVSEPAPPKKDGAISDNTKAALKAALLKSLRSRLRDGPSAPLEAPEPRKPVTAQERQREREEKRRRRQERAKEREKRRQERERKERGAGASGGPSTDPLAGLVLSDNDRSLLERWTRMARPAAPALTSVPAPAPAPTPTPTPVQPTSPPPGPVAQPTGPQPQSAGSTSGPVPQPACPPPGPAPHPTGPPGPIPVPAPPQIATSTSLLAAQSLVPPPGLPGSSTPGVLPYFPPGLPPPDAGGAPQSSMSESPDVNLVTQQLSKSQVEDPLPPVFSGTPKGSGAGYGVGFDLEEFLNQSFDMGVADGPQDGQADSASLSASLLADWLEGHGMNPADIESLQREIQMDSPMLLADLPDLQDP

Consider `O=C(/C=C/C(=O)Oc1ccccc1C(=O)O)Oc1ccccc1C(=O)O`, for which the inhibition in experiment [1] was -15.7% (inactive). Also, the red/green cell ratio (normalised) in experiment [2] is 1.09 (inactive). In addition, the normalised cell number in experiment [2] (setting [20]) amounted to 1.17; in [2] (setting [21]) it was 1.27.
With `CC(=O)c1ccc[nH]1`, the inhibition in experiment [1] is 13.8% (inactive). For the same compound, in [2], the red/green cell ratio (normalised) was 0.97 (inactive). For the same compound, the normalised cell number in experiment [2] (setting [20]) is 1.06; in experiment [2] (setting [21]), 1.03.
Take `O=c1cc(-c2ccccc2)oc2cc(O)c(O)c(O)c12`: the parasite load remaining in experiment [3] was 140% (inactive). The compound further showed a viability in [3] of 91.4%. Moreover, the inhibition in experiment [1] was 4.11% (inactive). In addition, the red/green cell ratio (normalised) in experiment [2] is 0.84 (inactive). Also, the normalised cell number in experiment [2] (setting [20]) is 1.08; in experiment [2] (setting [21]), 0.91. Besides, the fold change is 1.03 (inactive) and 0.801 (inactive) and 0.986 (inactive) in experiment [4] (setting [22]); 1.01 and 1.16 and 0.831 in experiment [4] (setting [23]). Further, the cell count in experiment [4] (setting [24]) is 5800 and 6380 and 7810; in experiment [4] (setting [25]), 5640 and 7960 and 7920. The z-score in [5] (setting [26]) was -0.448 (inactive); in experiment [5] (setting [27]), -1.5; in [7], -0.805 (inactive). Moreover, in experiment [6], the luciferase signal was 60 AU (inactive).
On to `O=c1cc(-c2ccc(O)cc2)oc2cc(O)cc(O)c12`, for which the inhibition was 0.12% in experiment [8], -1% (inactive) in experiment [17] and -0.0494% (inactive) in experiment [1]. Also, the score in [9] is 1.67. Further, the rescue above control in [10] came out at 2.14. In addition, the cytochrome c release ratio in experiment [11] came out at 3.46. Moreover, the inhibition of aggregation in experiment [12] was -7.84%. For the same compound, the glutamate uptake change in experiment [13] is -6.97%. The inclusion score in experiment [14] was determined as 1.5. In experiment [15], the aggregation suppression score is 1.4. Further, the period change in [16] is 0.02 h (inactive). In addition, the parasite load remaining in experiment [3] was 95.8% (inactive) and 11.3% (inactive) and 116% (inactive). Besides, in experiment [3], the viability is 94.9% and 100% and 77.5%. Moreover, the red/green cell ratio (normalised) in [2] was 0.91 (inactive). Further, the normalised cell number was found to be 1.2 in experiment [2] (setting [20]) and 1.09 in experiment [2] (setting [21]). In addition, in experiment [18], the compound was classed as inactive. Besides, the z-score was -0.412 (inactive) in experiment [5] (setting [26]); 0.346 in [5] (setting [27]); 2.56 (active) and -0.305 (inactive) in experiment [7]. Moreover, the luciferase signal in [6] is 64 AU (inactive).
As to `Cc1cc(O)c2c(c1)C(=O)c1cc(O)cc(O)c1C2=O`, the period change in [16] was 0.05 h (inactive). Besides, the inhibition in [17] is 0% (inactive); in experiment [1], 2.17% (inactive). In addition, in experiment [2], the red/green cell ratio (normalised) was 1.05 (inactive). Besides, the normalised cell number in [2] (setting [20]) is 1.08; in experiment [2] (setting [21]), 1.13. Moreover, the fold change was 1.01 (inactive) and 0.837 (inactive) in experiment [4] (setting [22]); 1.12 and 1.08 in [4] (setting [23]). The cell count in [4] (setting [24]) is 8200 and 6790; in experiment [4] (setting [25]), 8110. Also, in [18], the compound was called inactive. The z-score is -0.41 (inactive) in experiment [5] (setting [26]), 0.119 in experiment [5] (setting [27]) and 0.08 (inactive) in experiment [7].
Turning to `COc1ccc(-c2coc3cc(O)ccc3c2=O)cc1`, the parasite load remaining in [3] was 260% (inactive). The compound also yielded a viability in experiment [3] of 88.5%. For the same compound, the inhibition in experiment [1] was -6.94% (inactive). Also, in experiment [2], the red/green cell ratio (normalised) was 0.93 (inactive). The normalised cell number in experiment [2] (setting [20]) came to 1.23; in experiment [2] (setting [21]), 1.14. Also, the figures for the fold change in [4] (setting [22]) and in [4] (setting [23]) were 0.949 (inactive) and 0.624, respectively. Moreover, the values for the cell count in experiment [4] (setting [24]) and in [4] (setting [25]) were 7740 and 8150, respectively. Moreover, the z-score was -0.217 (inactive) in [5] (setting [26]) and 0.38 in experiment [5] (setting [27]). In experiment [6], the luciferase signal is 140 AU (inactive).
As for `OCc1ccccc1O[C@@H]1O[C@H](CO)[C@@H](O)[C@H](O)[C@H]1O`, the inhibition in experiment [8] is -10.9%; in [1], 16.9% (inactive). The score in [9] was found to be 1.23. Moreover, in experiment [10], the rescue above control is -13.2. Also, in [11], the cytochrome c release ratio stood at 0.94. Moreover, the inhibition of aggregation in experiment [12] is 25.2%. Further, the glutamate uptake change in [13] was -4.1%. For the same compound, in [14], the inclusion score is 2. The aggregation suppression score in [15] was 1.3. Further, in [3], the parasite load remaining is 107% (inactive) and 32.5% (inactive). The viability in experiment [3] was 66.8% and 91.3%. The red/green cell ratio (normalised) in [2] is 0.91 (inactive). In addition, the results for the normalised cell number in [2] (setting [20]) and in experiment [2] (setting [21]) were 0.63 and 0.57, respectively. The figures for the fold change in [4] (setting [22]) and in experiment [4] (setting [23]) were 0.934 (inactive) and 2.93, respectively. For the same compound, the cell count in experiment [4] (setting [24]) came out at 12100; in experiment [4] (setting [25]) it was 13000. In addition, in experiment [19], the remaining NAD was 10 nM (inactive). Further, the luciferase signal in [6] is 72 AU (inactive).
